From PubChem BioAssay (NCATS) come the findings set out here.

SMILES strings stand for the structures. Calls of active or inactive are those of the source. Calls follow the shape of the full dose curve.

The conditions of the experiment: Ebola virus entry assay, blue channel fluorescence.
As to `COc1cc(C)c(/C=C/C(C)=C/C=C/C(C)=C/C(=O)O)c(C)c1C`, the compound was called inactive.

Turning to `CN[C@@H](C)Cc1ccccc1`, the outcome was inactive. As for `CCCc1nc(C(C)(C)O)c(C(=O)OCc2oc(=O)oc2C)n1Cc1ccc(-c2ccccc2-c2nn[nH]n2)cc1`, the compound was classed as inactive. The same measure, in the same setting: under `CO/N=C(\C(=O)N[C@@H]1C(=O)N2C(C(=O)O)=C(COC(C)=O)CS[C@H]12)c1csc(N)n1` (stereo in doubt) stands “inactive”; under `Cc1noc(NS(=O)(=O)c2ccc(N)cc2)c1C`, “inactive”.

With `COc1cc([C@@H]2c3cc4c(cc3C(O[C@@H]3O[C@@H]5CO[C@@H](C)O[C@H]5[C@H](O)[C@H]3O)C3COC(=O)[C@@H]32)OCO4)cc(OC)c1OP(=O)(O)O` (some centres not stated), the AC50 is 7.08 µM (active). For `CC(C)[C@H](N)C(=O)OCC(CO)OCn1cnc2c(=O)[nH]c(N)nc21` (some centres not stated), the call was inactive. The same measure, in the same setting: under `CC(C)NCC(O)c1ccc(NS(C)(=O)=O)cc1` (configuration not stated) stands “inactive”. With `CC[C@H]1OC(=O)[C@H](C)[C@@H](O[C@H]2C[C@@](C)(OC)[C@@H](O)[C@H](C)O2)[C@H](C)[C@@H](O[C@@H]2O[C@H](C)C[C@H](N(C)C)[C@@H]2O)[C@](C)(O)C[C@@H](C)CN(C)[C@H](C)[C@@H](O)[C@]1(C)O`, the AC50 is 2.51 µM (active).

On to `CCNC(=O)[C@@H]1CCCN1C(=O)[C@H](CCCN=C(N)N)NC(=O)[C@H](CC(C)C)NC(=O)[C@@H](CC(C)C)NC(=O)[C@H](Cc1ccc(O)cc1)NC(=O)[C@H](CO)NC(=O)[C@H](Cc1c[nH]c2ccccc12)NC(=O)[C@H](Cc1cnc[nH]1)NC(=O)[C@@H]1CCC(=O)N1`, for which the call was inactive. Same read-out and setting: under `NC(=O)CC[C@@H]1NC(=O)[C@H](Cc2ccccc2)NC(=O)[C@H](Cc2ccc(O)cc2)NC(=O)[C@@H](N)CSSC[C@@H](C(=O)N2CCC[C@H]2C(=O)N[C@@H](CCCN=C(N)N)C(=O)NCC(N)=O)NC(=O)[C@H](CC(N)=O)NC1=O` stands “inactive”; under `CC[C@H]1OC(=O)[C@H](C)C(=O)[C@H](C)[C@@H](O[C@@H]2O[C@H](C)C[C@H](N(C)C)[C@H]2O)[C@](C)(OC)C[C@@H](C)C(=O)[C@H](C)[C@H]2N(CCCCn3cnc(-c4cccnc4)c3)C(=O)O[C@]12C`, “inactive”. Regarding `CC(CCc1ccccc1)NCC(O)c1ccc(O)c(C(N)=O)c1` (configuration not stated), the result was inactive. For the compound `CO/N=C(\C(=O)N[C@@H]1C(=O)N2C(C(=O)O)=C(C[N+]3(C)CCCC3)CS[C@H]12)c1csc(N)n1`, the compound was called inactive. The same measure, in the same setting: under `CCC(=O)NCCC1CCc2ccc3c(c21)CCO3` (configuration not stated) stands “inactive”; under `OC[C@H]1O[C@@H](n2cnc3c2NC=NC[C@H]3O)C[C@@H]1O`, “inactive”; under `CSCC[C@H](NC(=O)[C@H](Cc1ccc(OS(=O)(=O)O)cc1)NC(=O)[C@@H](N)CC(=O)O)C(=O)NCC(=O)N[C@@H](Cc1c[nH]c2ccccc12)C(=O)N[C@@H](CCSC)C(=O)N[C@@H](CC(=O)O)C(=O)N[C@@H](Cc1ccccc1)C(N)=O`, “inactive”. On the same count and under the same terms, in the case of `S=P(N1CC1)(N1CC1)N1CC1` it was “inactive”; in that of `CC(C)c1nc(N(C)S(C)(=O)=O)nc(-c2ccc(F)cc2)c1/C=C/C(O)CC(O)CC(=O)O` (configuration not stated), “inactive”. Turning to `CC[C@H](C)C(=O)O[C@H]1C[C@H](O)C=C2C=C[C@H](C)[C@H](CC[C@@H](O)C[C@@H](O)CC(=O)O)[C@H]21`, the call was inactive. The same measure, in the same setting: in the case of `CC(=O)N=c1sc(S(N)(=O)=O)nn1C` it was “inactive”; in that of `C[C@@H]1[C@H](O)[C@@H](C)/C=C/C=C\C=C\C=C\C=C\C=C\C=C\[C@H](O[C@@H]2O[C@H](C)[C@@H](O)[C@H](N)[C@@H]2O)C[C@@H]2O[C@](O)(C[C@@H](O)C[C@@H](O)[C@H](O)CC[C@@H](O)C[C@@H](O)CC(=O)O[C@H]1C)C[C@H](O)[C@H]2C(=O)O` (stereo in doubt), “inactive”. Same read-out and setting: in the case of `Clc1ccc2c(c1)C(c1ccccc1)=NCc1nncn1-2` it was “inactive”. The same measure, in the same setting: in the case of `CCC[C@@H]1C[C@@H](C(=O)N[C@@H]([C@H]2O[C@H](SC)[C@H](O)[C@@H](O)[C@H]2O)[C@H](C)Cl)N(C)C1` it was “inactive”; in that of `Nc1nc(Cl)nc2c1ncn2[C@@H]1O[C@H](CO)[C@@H](O)[C@@H]1F`, “inactive”; in that of `CC(CCc1ccc(O)cc1)NCCc1ccc(O)c(O)c1` (configuration not stated), “inactive”. Turning to `CCOC(=O)CCC(=O)O[C@H]1[C@H](O[C@@H]2[C@@H](C)[C@H](O[C@H]3C[C@@](C)(OC)[C@@H](O)[C@H](C)O3)[C@@H](C)C(=O)O[C@H](CC)[C@@](C)(O)[C@H](O)[C@@H](C)C(=O)[C@H](C)C[C@@]2(C)O)O[C@H](C)C[C@@H]1N(C)C`, the compound was called inactive.

By AC50 is commonly meant the midpoint of the concentration-response curve, whichever way the signal moves.
